This is a sample that favours compounds with a hit; in the whole collection about 4.5% have one here.
HDAC3 inh = blocks human histone deacetylase 3; inhibition, % at 8.3 µM; O15379; recombinant HDAC3, fluorogenic peptide/trypsin coupled, fluorescence; 320,000 tested, 0.15% active; in the data active = inhibition above about 26%, passing the limit was not always enough; inconclusive = no clear call, values can overlap the other calls
Rce1 inhib = yeast Ras-converting enzyme inhibition; 290,000 tested, 0.27% active; Q03530; yeast membranes, quenched prenylated peptide cleavage fluorescence; AID 2563; calls only;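 active = fall in fluorescence gain of 50% or more versus controls, with final raw signal at or below 3038400; inconclusive = same 50% fall but final raw signal above 3038400; inactive = fall in fluorescence gain under 50%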;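 also: plate controls were neutral control wells for no effect and wells lacking membranes for full effect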
ALR H2O2 inh = blocks human ALR sulfhydryl oxidase activity; P55789; purified ALR, DTT oxidation, H2O2 HRP-luminol luminescence; inhibition, % (concentration not given with the values); 290,000 tested, 3.8% active;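 active = mean replicate inhibition above about 79%, with every replicate also reaching it, limit read from the data; inconclusive = only one of the two criteria met; inactive = mean below limit and not every replicate reaching it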
Target sequence (P55789 whole entry, looked up): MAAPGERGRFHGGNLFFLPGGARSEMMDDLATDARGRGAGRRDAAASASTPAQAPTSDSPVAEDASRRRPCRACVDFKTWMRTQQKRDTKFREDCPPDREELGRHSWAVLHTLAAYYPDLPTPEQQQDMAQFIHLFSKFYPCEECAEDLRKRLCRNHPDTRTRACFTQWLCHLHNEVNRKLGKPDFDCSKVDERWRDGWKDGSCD
GRK2 inh = human GRK2 inhibition via aptamer displacement | P25098 | bead flow cytometry, FAM-aptamer displacement from GRK2 | inhibition of aptamer binding, % at 10 µM | 330,000 tested, 0.59% active | AID 488847;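 active = inhibition of aptamer binding above 40%, roughly 3 SD of noise, on plates passing a quality check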;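 also: median bead fluorescence of bound FAM aptamer so fluorescent compounds give negative values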
Rtt109 HAT inh = inhibitors of Candida albicans Rtt109/Vps75 histone acetyltransferase. purified Rtt109/Vps75, ThioGlo CoA-SH fluorescence, 4 h. AID 540336. 330,000 tested, 0.16% active. Q5AAJ8. inhibition, % at 34.9 µM;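 active = inhibition of at least 50% in every replicate; inconclusive = best replicate reaches 50% inhibition but some replicates fall short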
Target sequence (Q5AAJ8 whole entry, looked up): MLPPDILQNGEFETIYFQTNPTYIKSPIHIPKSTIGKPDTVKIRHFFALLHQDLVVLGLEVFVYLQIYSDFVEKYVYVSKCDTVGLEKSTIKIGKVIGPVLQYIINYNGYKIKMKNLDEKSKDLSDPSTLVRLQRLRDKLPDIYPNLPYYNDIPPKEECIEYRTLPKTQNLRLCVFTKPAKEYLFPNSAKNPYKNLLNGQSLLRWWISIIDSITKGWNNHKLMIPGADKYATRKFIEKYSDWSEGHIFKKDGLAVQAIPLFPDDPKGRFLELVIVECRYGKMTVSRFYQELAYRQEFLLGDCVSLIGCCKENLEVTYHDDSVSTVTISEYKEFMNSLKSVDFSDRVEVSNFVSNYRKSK
Efflux pump inh = antifungal efflux pump inhibition, Nile Red retention | 330,000 tested, 0.44% active | inhibition, % at 10 µM | S. cerevisiae Candida pump triplex;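 active = plate passing quality check with inhibition over a set limit, or well fluorescence over plate mean plus 4 SD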;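 also: Nile Red retained in pooled yeast measured as flow cytometry median fluorescence; 0% = buffer negative control and 100% = Enniatin B positive control; higher means more Nile Red kept so more efflux inhibition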
Numbers without * were called inactive; i = inactive; ? = inconclusive; / = not tested or not shown; + = active, no number.

SMILES	HDAC3 inh	Rce1 inhib	ALR H2O2 inh	GRK2 inh	Rtt109 HAT inh	Efflux pump inh
CC1C(=O)N2CCCc3cc(NC(=O)COc4ccc(Cl)cc4)cc1c32 (stereo not drawn)	3	i	-5	1	3	0
O=C(CC(NCCc1ccccc1)C(=O)O)Nc1ccc(O)cc1 (stereo not drawn)	-3	i	91*	0	/	0
O=C(CSC1=NC2(CCCCC2)N=C1c1ccccc1)Nc1ccc2c(c1)OCCO2	-2	i	98*	1	170*	0
Cc1ccc(NC2CCCN(C(=O)c3cccnc3)C2)cc1C (stereo not drawn)	3	i	93*	0	-1	0
CC[n+]1c(-c2ccccc2)csc1Nc1c(C)n(C)n(-c2ccccc2)c1=O	3	i	99*	0	14	0
COc1cccc(/C=N/NC(=O)c2cc3cc([N+](=O)[O-])ccc3s2)c1O	2	i	18	87*	-2	0
COc1ccc(C(C(=O)NC2CCCCC2)N(C(=O)CCl)c2ccc(C)cc2)cc1 (stereo not drawn)	-2	i	-10	1	5	-1
COCCCNC(=O)c1cccc(C(=O)NCCCOC)c1	2	i	4	2	10	0
Cc1cccc(NC(=O)CSCC(=O)NNC(=O)c2ccoc2C)c1	-12	i	3	1	2	0
O=C(CN1CCc2ccccc21)Nc1ccc2c(c1)OCO2	-9	/	-12	1	/	0
C=CCn1c(N2CCCCCC2)nc2c1c(=O)n(C)c(=O)n2C	4	+	22	3	1	0
Cn1c(CNC(=O)CNC(=O)Cc2ccccc2)cc(=O)n(C)c1=O	?	i	-1	3	-12	0
CCOc1ccc(/C=N\NC(=O)CC(=O)NCCc2ccccc2)cc1	-3	i	-21	0	6	0
COc1ccc(C(=O)NC(=S)NNC(=O)COc2ccccc2)cc1	2	i	98*	0	-1	0
Nc1ccc(NC(=S)Nc2ccccc2)cc1	-6	i	39	0	-17	0
COc1ccccc1OC(=O)CCN1c2ccccc2Sc2ccccc21	1	i	88*	0	14	0
CCCCc1ccc(/C=C2\C(=O)c3ccccc3C(O)=C2C(=O)OCC)cc1	4	i	-11	0	/	1.1*
COc1cccc(-c2noc(CCCC(=O)Nc3ccc(C(N)=O)cc3)n2)c1	0	i	-6	0	-7	0
Cc1ccc(C(=O)NCC(=O)OC(C)C(=O)Nc2ccc(N3CCOCC3)cc2)s1 (stereo not drawn)	-13	i	93*	1	-14	0
COCC1=C(C(=O)OC)C(c2cccs2)n2ncnc2N1 (stereo not drawn)	-3	i	0	2	-5	0
COc1cc(/C=C2/SC(=S)N(c3c(C)n(C)n(-c4ccccc4)c3=O)C2=O)ccc1O	7	i	90*	3	4	0
COc1ccccc1NC(=O)CCCCC(=O)Nc1ccccc1OC	-3	i	-1	0	-3	0
O=C(O)c1cccnc1SCc1cn2cc(Br)ccc2n1	3	i	62	2	-7	0
CC(=O)c1cccc(NC(=O)/C=C/c2ccc(S(=O)(=O)N3CCOCC3)cc2)c1	17	/	-2	96*	-9	0
NC(=S)c1cc2ccc(O)cc2oc1=O	/	i	/	/	3	/
SMILES	HDAC3 inh	Rce1 inhib	ALR H2O2 inh	GRK2 inh	Rtt109 HAT inh	Efflux pump inh
Cc1ccc(S(=O)(=O)N(C)C)cc1NC(=O)CCc1ccccc1	2	i	2	0	-1	0
COc1cc(/C=C2\SC(=Nc3ccc(Cl)c(C(=O)O)c3)NC2=O)c(Br)c(Br)c1O	6	i	98*	5	32	0
C/C(=N\NC(=O)C(c1ccccc1)c1ccccc1)c1ccccn1	1	i	/	2	-3	0
CC(OC(=O)c1cc(=O)[nH]c2ccccc12)C(=O)N1C(C)CCCC1C (stereo not drawn)	/	/	/	5	-15	0
Cc1c(C)c2c(c(C)c1O)CCC(C)(C(=O)O)O2 (stereo not drawn)	0	/	-17	0	-5	0
Cc1ccc(N/N=C(\C#N)C(N)=S)cc1C	6	i	/	2	6	0
CCCC(=O)N1CCc2cc(-c3nc(N)sc3C)ccc21	4	i	98*	0	-7	0
O=C(CN1CCOCC1)NN1CC(=O)N(c2ccc(Cl)cc2)CC1=O	-1	i	21	1	1	0
C=CCC[C@@H](Cc1ccc(F)cc1)C(=O)OC[C@H](C)NC(=O)[C@@H](CC=C)CC(=O)N[C@@H](CO)Cc1ccccc1	6	/	-3	83*	-11	0
C=CCn1c(=O)c2ccccc2n2c(SCC(=O)Nc3sc(C(=O)N(CC)CC)c(C)c3C(=O)OCC)nnc12	3	i	-14	1	-4	0
Cc1ccc(C(=O)NC2CC(C)(C)NC(C)(C)C2)cc1C	7	i	99*	0	-4	0
O=C(N/C(=C\c1ccc(F)cc1)C(=O)N1CCOCC1)c1ccccc1	5	i	3	1	15	0
COc1ccc(NC2CCCN(C(=O)c3csc(C(C)C)n3)C2)cc1OC (stereo not drawn)	-12	i	99*	0	-3	0
COc1ccc(NC(=O)NC(C)(C(F)(F)F)C(F)(F)F)cc1	/	i	/	4	9	0
CCOC(=O)C1C(=O)C(=O)N(Cc2ccccc2)C1C(=O)OCC (stereo not drawn)	/	/	/	/	2	/
COc1ccc(C(=O)Nc2ccccc2N2CCCC2)cc1	-3	i	94*	0	-3	0
CC(=O)c1ccc(NC(=O)CSc2ccc3nnc(-c4cccnc4)n3n2)cc1	/	i	-6	1	-6	0
CC(C)C(=O)Nc1cccc(COc2ccc(CN(CCc3ccccc3)C(=O)OC(C)(C)C)cc2)c1	/	/	/	/	-11	/
CCOC(=O)c1c(CSc2cccs2)n(C)c2cc(Br)c(O)c(CN(C)C)c12	5	i	99*	0	26	0
CCOC(=O)N/N=C/c1cc(OC)c(O)c(OC)c1	11	i	99*	2	-1	0
Cc1cccc2c1ncc1c(=O)n(-c3ccccc3)[nH]c12	6	i	-6	0	/	0
O=C(Nc1cccc(Cl)c1)c1nc[nH]c1C(=O)NCCCNC(=O)c1[nH]cnc1C(=O)Nc1cccc(Cl)c1	3	/	3	0	-7	0
